Screens from PubChem BioAssay.
ROMK primary: modulates human ROMK potassium channel activity | 2% of 130,000 active | Tet-inducible ROMK, thallium flux fluorescence; actives lie on both sides | AID 1918 | P48048 | B-score at 10 µM;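 active means signal ratio slope over the read window, or its plate-corrected B-score, at least 3 SD from the plate mean, either direction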;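 further: B-score of the F/F0 ratio slope over 7 to 12 s after thallium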
Measles CPE: protection of cells from measles virus. Measles virus-infected cells, CPE protection, absorbance. 1.5% of 140,000 active. protection (pct of control), % at 4 µM; in the data active means protection mostly above about 24%, no sharp cut-off; inactive means mostly below about 26%
Cl transport mod: KCC2 (human) Cl- transport modulation. Q9H2X9. KCC2 cells, thallium flux FluoZin-2 fluorescence. B-score of Tl+ flux slope (higher = more flux/activation; lower = inhibition) at 10 µM. 2.2% of 190,000 active. AID 1456;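 active means thallium flux slope and its plate-corrected score both differing from the plate sample mean at a set confidence after two filtering rounds, in either direction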;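 further: slope of fluorescence scaled to starting intensity during 10 to 20 s after thallium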
Target sequence (Q9H2X9 whole entry, looked up): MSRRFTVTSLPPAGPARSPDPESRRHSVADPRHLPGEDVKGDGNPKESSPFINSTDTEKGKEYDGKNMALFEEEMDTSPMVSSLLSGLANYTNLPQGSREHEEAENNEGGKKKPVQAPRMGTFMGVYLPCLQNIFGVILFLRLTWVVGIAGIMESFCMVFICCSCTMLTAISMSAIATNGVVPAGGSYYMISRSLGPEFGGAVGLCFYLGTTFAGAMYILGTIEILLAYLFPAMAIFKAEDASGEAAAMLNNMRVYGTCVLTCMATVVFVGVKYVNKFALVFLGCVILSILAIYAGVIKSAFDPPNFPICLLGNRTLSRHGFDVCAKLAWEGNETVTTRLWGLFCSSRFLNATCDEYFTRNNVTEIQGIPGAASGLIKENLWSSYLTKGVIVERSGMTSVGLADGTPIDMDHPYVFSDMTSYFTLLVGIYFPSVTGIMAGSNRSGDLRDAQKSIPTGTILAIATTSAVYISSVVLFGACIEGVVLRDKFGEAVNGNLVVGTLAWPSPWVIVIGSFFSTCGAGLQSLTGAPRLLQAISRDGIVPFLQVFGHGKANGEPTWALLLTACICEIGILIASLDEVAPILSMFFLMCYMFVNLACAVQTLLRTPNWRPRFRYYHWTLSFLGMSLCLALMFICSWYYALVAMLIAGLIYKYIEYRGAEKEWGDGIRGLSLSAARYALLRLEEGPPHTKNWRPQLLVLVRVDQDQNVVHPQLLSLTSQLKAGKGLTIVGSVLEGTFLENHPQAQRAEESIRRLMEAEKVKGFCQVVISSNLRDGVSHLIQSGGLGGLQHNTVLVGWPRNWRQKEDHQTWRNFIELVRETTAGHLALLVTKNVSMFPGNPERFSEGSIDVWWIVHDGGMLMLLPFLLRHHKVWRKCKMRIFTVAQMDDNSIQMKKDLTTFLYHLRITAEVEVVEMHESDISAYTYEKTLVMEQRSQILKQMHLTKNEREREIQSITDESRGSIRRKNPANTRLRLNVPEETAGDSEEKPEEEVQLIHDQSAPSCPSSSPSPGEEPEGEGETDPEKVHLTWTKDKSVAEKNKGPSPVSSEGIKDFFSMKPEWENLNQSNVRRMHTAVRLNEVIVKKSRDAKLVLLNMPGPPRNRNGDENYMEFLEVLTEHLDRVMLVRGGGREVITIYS
HSV augment: HSV replication enhancement. HSV replication augmentation in cells, fold increase. maximum fold increase. 0.005% of 220,000 active. AID 1956; in the data active means maximum fold increase above about 1.5; tested in PC3 cells
Arbovirus inh: blocks arbovirus infection. AID 1251. inhibition, % at 10 µM. 0.37% of 200,000 active. arbovirus infection cell-based antiviral screen; in the data active means inhibition above about 30%
Each line names hits and unclear results; the compound was inactive in the other large screens. Sampled rows, rich in hits. Any-hit rate of the full collection: about 4%.

Nn1c(SCc2cccc(Br)c2)nnc1-c1ccncc1	none (no result: ROMK primary, Measles CPE, Arbovirus inh)
Cc1ccc(Cn2cccc2/C=C2/C(=N)N3C=CSC3=NC2=O)cc1	none
O=C1NC2(CCCc3ccccc32)C(=O)N1Cc1nnc(-c2ccccc2Br)o1 (centres undefined)	none
O=c1[nH]c(-c2ccc(Cl)cc2)cs1	none (no result: Measles CPE)
CC(C)CC(=O)NC(=S)Nc1ccccc1N1CCCC1	none (no result: ROMK primary, Measles CPE, Arbovirus inh)
N/C(Cc1ccc(Cl)cc1)=N\OC(=O)C1CCCCC1	none
Cc1nn2c(-c3ccccc3)c(-c3ccccc3)nc2[nH]c1=O	Arbovirus inh 32 (no result: ROMK primary)
CCC(NC(=O)Nc1nccs1)(C(F)(F)F)C(F)(F)F	none
COc1ccccc1N(C(=O)c1snc(C(N)=O)c1N)C(C(=O)NCCC(C)C)c1ccco1 (centres undefined)	none
COc1cc(C)ccc1S(=O)(=O)N1CCCCCC1	none (no result: Measles CPE)
O=C(Nc1ccc(N2CCOCC2)c(Cl)c1)c1cccnc1	none
Cc1nnc(N/N=C/c2ccco2)n1N	none (no result: Measles CPE)
Fc1ccc(C2=CC(c3ccc(Br)o3)n3ncnc3N2)cc1 (centres undefined)	ROMK primary -3.4, HSV augment inconclusive
Cc1ccc(CNC(=O)c2sccc2-n2cccc2)cc1	Cl transport mod 6.9 (no result: ROMK primary)
COc1ccc(S(=O)(=O)N(CC(=O)N2CCN(c3ccccc3)CC2)c2ccccc2)cc1	Measles CPE 42
CSc1ccccc1Nc1ncnc(N)n1	none (no result: ROMK primary, Measles CPE, Arbovirus inh)
Cc1noc(C)c1S(=O)(=O)NCCCN1CCN(Cc2ccccc2)CC1	Measles CPE 30 (no result: HSV augment)
CC(C)(C)c1ccc(OCCOc2ccc(C(C)(C)C)cc2NC=O)c(NC=O)c1	none (no result: ROMK primary, Measles CPE, Arbovirus inh)
Clc1ccc(-c2c[n+](Cc3cccc(Cl)c3)c3n2CCC3)cc1	none
CCc1ccccc1NC(=O)c1cnc2scc(C)n2c1=O	none (no result: ROMK primary)
COc1ccc(Cl)cc1NC(=O)C1COc2ccccc2O1 (centres undefined)	Arbovirus inh 32 (no result: Measles CPE)
CCCN(CCC)C(=O)C1CCCN1S(=O)(=O)c1cccc2nsnc12 (centres undefined)	none (no result: Measles CPE, Arbovirus inh)
CCOc1ccc2nc(NC(=O)C3=NN(c4ccccc4)C(=O)CC3)sc2c1	Arbovirus inh 52 (no result: Measles CPE)
Cc1ccc(NC(=S)Nc2ccc(S(=O)(=O)N3CCOCC3)cc2)cc1S(=O)(=O)N1CCOCC1	none (no result: Measles CPE)
CCc1ccc(/C=C(/C#N)C(N)=S)s1	none (no result: Measles CPE)
Cc1ccc2nc(NC(=O)C3=NN(c4ccccc4)C(=O)CC3)sc2c1	Arbovirus inh 60 (no result: ROMK primary)
Cc1ccccc1N=Nc1c(C)[nH]n(-c2ccccc2)c1=O	none (no result: Measles CPE)
CCc1sc(NC(=O)COC)nc1-c1ccccc1	Measles CPE 28 (no result: Cl transport mod)
CC1(C)C(=O)CC[C@]2(C)C3C(=O)C=C4[C@H]5C[C@@](C)(C(=O)O)CC[C@]5(C)CC[C@]4(C)[C@]3(C)CC[C@@H]12 (some centres undefined)	none (no result: ROMK primary, Measles CPE, Arbovirus inh)
CCOC(=O)N1CCN(C(=O)c2ccc(-n3c(=S)[nH]c4ccccc4c3=O)cc2)CC1	none
CS(=O)(=O)Nc1ccccc1C(=O)O	Measles CPE 51
O=C(O)c1ccc(CSc2nnnn2C2CCCCC2)cc1	Measles CPE 30
CCN(CC)CCNc1nc(-c2ccccc2)nnc1C(F)(F)F	Measles CPE 43 (no result: ROMK primary)
CC1Cc2ccccc2N1C(=S)NC(=O)c1ccc(Cl)cc1Cl (centres undefined)	ROMK primary 7.8, Cl transport mod 51
Cc1cc(C(=O)N/N=C/c2cccn2C)no1	Measles CPE 43 (no result: ROMK primary)
CCn1nc(CC(=O)Nc2nnc(CC(=O)N3CCCC3)s2)c2ccccc2c1=O	none (no result: Cl transport mod)
COc1ccc(N(CC(=O)N2CCN(c3ccccc3)CC2)S(=O)(=O)c2c(C)noc2C)cc1	Measles CPE 41 (no result: ROMK primary, Cl transport mod)
O=C(Nc1ccc2nc[nH]c2c1)c1ccco1	Measles CPE 53 (no result: Cl transport mod)
O=C(Nc1nc(-c2ccccc2)cs1)C1COc2ccccc2O1 (centres undefined)	none
O=C(NNC(=O)c1sccc1-n1cccc1)c1cccc(Cl)c1	Cl transport mod 12 (no result: ROMK primary)
Cc1[nH]c(-c2ccccn2)nc(=S)c1Cl	ROMK primary 3.5, Cl transport mod 63 (no result: Measles CPE, Arbovirus inh)
CN(CCC#N)C(=O)CC1(Cc2ccccc2)CCOC(C)(C)C1 (centres undefined)	none (no result: ROMK primary, Measles CPE, Arbovirus inh)
CC(=O)c1sc(NC(=O)c2cc(-c3ccccc3)nn2-c2ccccc2)nc1C	none
CC1C/C(=N\NC(=S)NCc2ccccc2)CC(C)(C)C1 (centres undefined)	none
CCOC(=O)c1ccccc1NS(=O)(=O)c1ccccc1F	Measles CPE 33 (no result: ROMK primary)
Cc1cc(C)c2nc(NC(=O)c3cc(C)on3)sc2c1	Cl transport mod 39
CCOC(=O)CN(C(=O)CNC(=O)c1cccs1)C(C(=O)NC1CCCC1)c1cccnc1 (centres undefined)	none
COc1ccc(-c2c(C)n([O-])c(C)c(-c3ccccc3)[n+]2=O)cc1OC	Measles CPE 89 (no result: ROMK primary)
O=C(COC(=O)c1nc(-c2ccccc2)n(-c2cccc(C(F)(F)F)c2)n1)NCc1cccs1	none (no result: ROMK primary, Measles CPE)
O=C(N/N=C/c1ccc([N+](=O)[O-])o1)c1ccccc1NS(=O)(=O)c1cccs1	none (no result: Measles CPE, Cl transport mod, Arbovirus inh)
COc1ccc(C(NC(=O)CNC(C)=O)C(=O)Nc2ccc(C(C)C)cc2)cc1 (centres undefined)	Measles CPE 43 (no result: ROMK primary)
COc1ccc(N2CCN(C(=S)NC(=O)c3cccs3)CC2)c([N+](=O)[O-])c1	ROMK primary 3.4, Cl transport mod 90 (no result: Measles CPE)
O=C(NCc1cccs1)c1ccc(Cl)c(S(=O)(=O)N2CCCC2)c1	none (no result: Measles CPE)
CC(Cc1n[nH]c(=S)o1)c1ccccc1 (centres undefined)	none (no result: Measles CPE)
O=C(NCc1ccncc1)C(=O)Nc1nc(C23CC4CC(CC(C4)C2)C3)cs1	none (no result: ROMK primary, HSV augment)
CCN(CC(=O)Nc1ccc(NC(C)=O)cc1)C(=O)/C=C/c1cccs1	Measles CPE 44
N#Cc1ccc(C(=O)Nc2nnc(-c3cccs3)o2)cc1	Cl transport mod 6.7 (no result: ROMK primary, Measles CPE, HSV augment)
Cc1ccc2nc(NC(=O)C3CCCN(S(=O)(=O)c4cnc[nH]4)C3)sc2c1 (centres undefined)	Arbovirus inh 59 (no result: ROMK primary)
COc1ccc(/C(C)=N/NS(=O)(=O)c2cc(C)ccc2C)c(OC)c1	none (no result: Measles CPE)
C=CCn1c(=N)n(CC(=O)c2ccc(Br)s2)c2ccccc21	none (no result: ROMK primary)
Cc1cccc(N(CC(O)CON=C2c3ccccc3-c3ccccc32)S(C)(=O)=O)c1 (centres undefined)	none (no result: ROMK primary)
CC1=NN(c2ccccc2)C(=O)/C1=C/c1c(O)n(-c2ccc(F)c(Cl)c2)[nH]c1=O	Cl transport mod -8.3 (no result: ROMK primary)
O=C(COC(=O)c1ccc(NS(=O)(=O)c2cccs2)cc1)Nc1nc2c(F)c(F)c(F)cc2s1	Arbovirus inh 34 (no result: Measles CPE)
CCn1nc(CC(=O)Nc2nnc(CC(=O)N3CCOCC3)s2)c2ccccc2c1=O	Measles CPE 28 (no result: ROMK primary)
CC(=O)Nc1cccc(-c2csc(Nc3ccc(C)cn3)n2)c1	Measles CPE 53 (no result: ROMK primary)
Cc1cc2ccccn2c1C(=O)Nc1cccc(Cl)c1	none (no result: ROMK primary, Measles CPE)
Cc1ccc2sc(NNC(=O)c3cc(=O)c4ccccc4o3)nc2c1C	Cl transport mod -3.3 (no result: ROMK primary, Measles CPE, HSV augment)
C[N+]1(CCCCCCC(=O)/C=N/O)CCCCCC1	Measles CPE 32 (no result: Cl transport mod)
Cc1[nH]n(-c2ccccc2)c(=O)c1N=Nc1nccs1	ROMK primary 13, Cl transport mod 25
O=C1CNC(=S)N1c1nc(-c2ccccc2)cs1	none (no result: ROMK primary)
CCN(CC)C(=O)CN(c1cc2c(cc1OC)oc1ccccc12)S(=O)(=O)c1ccccc1	ROMK primary -4.6
N#Cc1cn(OCc2ccccc2)c(=O)[nH]c1=O	Measles CPE 31
Cc1[nH]n(-c2ccccc2)c(=O)c1/C=N/c1ccccn1	Cl transport mod 18 (no result: ROMK primary)
COc1cc2oc3ccccc3c2cc1N(CC(=O)N1CCCCC1)S(=O)(=O)c1ccc(C)cc1	ROMK primary -4.9
CCOc1ccc(N(CC(=O)NCC2CCCO2)C(=O)CCC(=O)Nc2nccs2)cc1 (centres undefined)	none (no result: Measles CPE)
